The list is not random: actives were taken first. Their share in the collection is about 2%.
M4 ag: agonists of human muscarinic M4 receptor (CHRM4); activation, % at 3 µM; CHO-K1 hM4/Gqi5, Fluo-8 calcium fluorescence; vehicle 0%, full acetylcholine response 100%; P08173; actives 0.14% (n = 360,000);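 active = activation above the run mean over all test wells plus 3 SD, cut at about 32% in these data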;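 also: peak over basal fluorescence ratio per well then scaled between controls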
Target sequence (P08173 whole entry, looked up): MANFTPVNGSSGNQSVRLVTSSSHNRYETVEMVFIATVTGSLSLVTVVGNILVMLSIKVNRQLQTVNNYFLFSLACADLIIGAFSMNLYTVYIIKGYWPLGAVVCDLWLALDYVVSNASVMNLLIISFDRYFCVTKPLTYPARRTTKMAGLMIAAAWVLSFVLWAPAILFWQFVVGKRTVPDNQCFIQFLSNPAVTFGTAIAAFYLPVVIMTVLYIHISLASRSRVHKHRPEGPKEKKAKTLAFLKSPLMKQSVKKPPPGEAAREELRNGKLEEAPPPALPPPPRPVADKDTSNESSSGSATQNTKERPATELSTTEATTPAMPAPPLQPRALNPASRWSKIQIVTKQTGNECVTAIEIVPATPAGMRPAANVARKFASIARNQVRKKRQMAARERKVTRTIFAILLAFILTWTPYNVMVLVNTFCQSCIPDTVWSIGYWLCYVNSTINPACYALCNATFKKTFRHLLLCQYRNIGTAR
CHO-K1 Ca antag: nonselective inhibitor or artifact in parental CHO-K1 cells. ATP-induced calcium, Fluo-8 fluorescence. actives 0.6% (n = 360,000). AID 602250. inhibition, % at 3 µM;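 active = inhibition above a per-plate cutoff, the plate's mean sample inhibition plus 3 SD, cut at about 24% in these data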
CHRM4 PAM: CHRM4 positive allosteric modulation. P08173. CHO-K1 hM4/Gqi5, Fluo-8 calcium fluorescence, ACh EC20; 0% = ACh EC20, 100% = maximal ACh. actives 0.4% (n = 360,000). activation, % at 3 µM;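 active = activation above its plate's cutoff, the mean activation of sample wells plus 3 SD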
CHRM4 antagonist: blocks acetylcholine activation of human M4 receptor. AID 624125. inhibition, % at 3 µM. actives 0.73% (n = 360,000). CHO-hM4 cells, ACh EC80, Fluo-8 calcium fluorescence. P08173;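 active = inhibition above its plate's cutoff, the mean inhibition of sample wells plus 3 SD, cut at about 27% in these data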
CHO-K1 Ca PAM: counter-screen for M1 PAMs: effect in parental CHO-K1 cells; ATP EC20, Fluo-8 calcium fluorescence; 0% at ATP EC20, 100% at ATP max; activation, % at 3 µM; actives 0.02% (n = 360,000); AID 602247;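 active = activation above the run cutoff, the mean activation of all test compounds plus 3 SD, cut at about 40% in these data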;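 also: peak over basal fluorescence ratio in a 140 s read after ATP addition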
CHO-K1 Ca ag: nonselective activator or artifact in parental CHO-K1 cells; Fluo-8 calcium fluorescence; scaled to maximal ATP response, vehicle zero; actives 0.48% (n = 360,000); activation, % at 3 µM; AID 602248; in the data active = activation above about 15%;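 also: untransfected CHO-K1 host cells lacking M1 receptor as counterscreen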
Large screens that a line does not name were inactive.

O=C1c2ccccc2S(=O)(=O)c2cc(C(=O)N(c3ccccn3)c3ccccn3)ccc21	M4 ag 77, CHO-K1 Ca ag 71
CN(C)CCCN1c2ccccc2Sc2ccc3ccccc3c21	CHRM4 antagonist 27
CC(C)c1onc(C(=O)Nc2cccc(Cl)c2)c1[N+](=O)[O-]	none
CCN(CCCNC(=O)Cn1ncc2c([nH]c3ccccc32)c1=O)Cc1ccccc1	none
CCOC(=O)C1=C(C)N(C)C(=O)NC1c1cccc([N+](=O)[O-])c1 (stereo not drawn)	none
O=C(COC(=O)c1ccc(NS(=O)(=O)c2ccc3c(c2)OCCO3)cc1)NC1CCS(=O)(=O)C1 (stereo not drawn)	CHO-K1 Ca antag 25
CCOc1ccc(S(=O)(=O)NCCc2cn3ccccc3n2)cc1	CHRM4 PAM 15.9
N[C@@]12CCc3nonc3[C@]1(O)CC(c1ccccc1)=[N+]2[O-]	CHRM4 PAM 26
Cc1ccccc1NC(=O)CSc1nccn1Cc1ccco1	none
O=C(c1ccc(OC2CCN(Cc3ccc(F)cc3)CC2)cc1)N1CCCC1	none
COc1ccc(Nc2c3ccccc3nc3ccccc23)cc1	CHO-K1 Ca ag 16
Cc1ccc(NC(=O)CSc2nnc(-c3cccnc3)s2)cc1	none
CCCCc1ccc(/C=C2/C(=O)ON=C2c2ccccc2)s1	CHRM4 PAM 26.6
COc1ccc(-n2c(SCC(=O)Nc3ccc(C(=O)O)cc3)nnc2-c2cccs2)cc1	none
NC(c1csc(Nc2cc(Oc3ccccc3)ncn2)n1)C1CCCCC1 (stereo not drawn)	none
CC1CC(=O)Nc2ccccc2N1C(=O)CN1CCN(C=O)CC1 (stereo not drawn)	CHO-K1 Ca ag 15
Nn1c(SC/C=C/c2ccccc2)nnc1-c1cccnc1	CHRM4 antagonist 28
C[C@H](CO)N1C[C@H](C)[C@@H](CN(C)C(=O)Nc2ccc3c(c2)OCO3)Oc2c(NC(=O)Nc3ccc(C(F)(F)F)cc3)cccc2C1=O	CHRM4 antagonist 30
CCC(C)NC(=O)c1c(N)n(/N=C/c2cccnc2)c2nc3ccccc3nc12 (stereo not drawn)	CHO-K1 Ca antag 25.1
c1ccc(CN2CCC(Nc3nc(-c4cccs4)nc4ccccc34)CC2)cc1	CHO-K1 Ca ag 16
CC(=O)c1cc2c(cc1NS(=O)(=O)c1ccccc1)OCO2	CHRM4 antagonist 30
O=C(NCCCN1CCOCC1)c1ccco1	none
COc1cc(/C=N/N=C2/NC(=O)C(Cc3ccccc3)S2)ccc1O (stereo not drawn)	CHO-K1 Ca ag 24.5
CCCC(C)c1nnc(NC(=O)C2CCCO2)s1 (stereo not drawn)	CHRM4 antagonist 30.2
COC(=O)c1ccsc1NC(=O)CN1CCN(c2ncccn2)CC1	CHO-K1 Ca antag 25.0
COc1ccc(N2CC(C(=O)Nc3c4c(nn3-c3ccc(OC)cc3)CS(=O)(=O)C4)CC2=O)cc1 (stereo not drawn)	CHRM4 PAM 19.7
Cc1sc2nc(C3CC3)nc(N3CCN(C(=O)c4ccc(Cl)cc4)CC3)c2c1C	CHRM4 PAM 37.2
Cc1c(CCOC(=O)C23CC4CC(CC(C)(C4)C2)C3)sc[n+]1Cc1ccccc1	CHRM4 antagonist 69
COc1cccc(/C=C/C(=O)OCC(=O)c2c[nH]c3ccccc23)c1	none
Cc1ccc(NC(=O)c2cc(NC(=O)c3ccco3)ccc2N2CCOCC2)cc1Cl	none
COc1ccc(/C=C2\CCCC3C2=NN(C(=O)c2ccco2)C3c2ccc(OC)c(OC)c2)cc1OC (stereo not drawn)	none
C=CCOc1cccc(C(=O)N2CCCC(Nc3ccc4c(c3)OCCO4)C2)c1 (stereo not drawn)	CHO-K1 Ca antag 56.9
CC[C@@H](C)[C@@H]1CN([C@@H](C)CN2CCC[C@H]2CN2C(N)=NC[C@H]2CC(C)C)C(=N)N1CCCC1CCCC1	none
CN(C(=O)c1cccc(COc2ccc(Cl)cc2Cl)c1)c1ccccc1	none
c1ccc(-c2nn3c(C4CCCCC4)nnc3s2)nc1	none
CC(=O)NC(CC(=O)N(Cc1ccccc1)c1ccc(C)cc1)c1ccccc1 (stereo not drawn)	none
CC(C)(C)c1ccc(/C=N/NC(=S)NCc2ccccc2)cc1	CHRM4 PAM 25.2

Source: PubChem BioAssay
